The entries come from a sample that favours hits as a whole.
ERp5 block: inhibitors of human ERp5; hit rate 0.05% among 350,000; Q15084; ERp5 insulin aggregation, absorbance 650 nm, 90 min; AID 651711; inhibition, % at 9.99 µM;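 active means mean replicate inhibition above about 25%, with every replicate also reaching it, limit read from the data, passing the limit was not always enough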
ALR H2O2 inh: human ALR oxidase inhibition via reduced H2O2; P55789; purified ALR, DTT oxidation, H2O2 HRP-luminol luminescence; inhibition, % (no concentration beside the values); hit rate 3.8% among 290,000; AID 485317;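 active means mean replicate inhibition above about 79%, with every replicate also reaching it, limit read from the data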
Target sequence (P55789 whole entry, looked up): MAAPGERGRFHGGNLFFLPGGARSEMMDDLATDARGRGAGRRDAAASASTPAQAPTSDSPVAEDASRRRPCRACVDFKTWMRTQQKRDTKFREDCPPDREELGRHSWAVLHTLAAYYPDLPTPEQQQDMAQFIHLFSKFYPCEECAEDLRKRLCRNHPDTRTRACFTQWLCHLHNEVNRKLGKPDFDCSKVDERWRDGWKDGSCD
NRP1-CendR mod: NRP-1/CendR interaction modulation | O14786 | FAM-RPARPAR peptide binding to NRP-1, fluorescence polarization | inhibition, % at 25 µM | hit rate 0.85% among 360,000 | AID 602438;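 active means inhibition or corrected inhibition above about 18%, plus a signal ratio from 0.5 to 1.5, limit read from the data, passing the limit was not always enough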
ARNT TACC3 PPI: disrupts binding between human ARNT and TACC3; inhibition, % at 9.99 µM; hit rate 0.66% among 390,000; Q9Y6A5; AlphaScreen His-ARNT PAS-B/GST-TACC3 binding, luminescence; TACC3 fragment carries E629A point mutation; AID 623870;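 active means mean inhibition of replicates at least 50% and at least half of replicates each reaching 50%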;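 further: 0% = complete ARNT plus TACC3 wells and 100% = ARNT alone without TACC3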
PDI turbidity: inhibitors of human protein disulfide isomerase | inhibition, % at 10 µM | PDI insulin aggregation turbidity, A650, 90 min | hit rate 0.052% among 350,000 | AID 588391 | P07237;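 active means mean inhibition across replicates of 30% or more, whatever share of single replicates reach that level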
PglD DTNB: inhibitors of Campylobacter jejuni PglD acetyltransferase | purified PglD enzyme, DTNB colorimetric CoA detection | inhibition, % at 12.5 µM | AID 602405 | hit rate 0.098% among 360,000; in the data active means inhibition above about 16%, passing the limit was not always enough
Numbers without * were called inactive; nt = not tested or not shown.

SMILES	ERp5 block	ALR H2O2 inh	NRP1-CendR mod	ARNT TACC3 PPI	PDI turbidity	PglD DTNB
O=c1[nH]n2c(C(F)(F)F)cc(C3CC3)nc2c1N=Nc1ccccc1	5	nt	24*	2	1	nt
CCn1c(CN(C)c2ccccc2)nc2ccccc21	0	98*	6	-4	14	-5
CCOC(=O)N(C)C[C@H]1OCc2ccccc2-c2ccccc2C(=O)N([C@@H](C)CO)C[C@@H]1C	1	nt	nt	8	nt	1
CO[C@H]1CN(C)C(=O)c2ccc(NC(C)=O)cc2OC[C@@H](C)N(C(=O)C2CCCCC2)C[C@H]1C	8	nt	nt	-9	nt	2
CCN(CC(=O)NCc1ccc(F)cc1)C(=O)/C=C/c1ccco1	3	88*	-7	-14	-5	nt
COCCn1c(C)cc(C2=NNC(=NC3CC3)SC2)c1C	0	97*	3	6	-1	nt
C[C@H]1CN([C@@H](C)CO)C(=O)c2cc(NS(=O)(=O)c3cn(C)cn3)ccc2O[C@@H]1CN(C)S(=O)(=O)c1cccs1	-1	nt	nt	-9	nt	2
C[C@H](CO)N1C[C@H](C)[C@H](CN(C)C(=O)Nc2ccc(F)cc2)OCCCC[C@H](C)Oc2ccc(NS(C)(=O)=O)cc2C1=O	-3	nt	nt	-7	nt	-2
Cn1c(=O)c2[nH]c(CCCCCc3nc4ccccc4[nH]3)nc2n(C)c1=O	-8	nt	2	nt	-2	0
CC(C)(C)N/N=C1\CC(c2ccccc2)Oc2ccccc21 (stereo unspecified)	nt	14	6	0	0	nt
CC1CCN(C(=O)CSc2nc3ccccc3s2)CC1	nt	99*	-46	-11	-1	-6
N#Cc1c(SCC(=O)Nc2cccc(F)c2)sc2c(O)cc(=O)[nH]c12	2	99*	-44	4	-7	3
C/C(=N\NC(=O)c1cccnc1)c1ccccc1	1	-8	11	14	-8	5
O=C1SC(c2ccccc2)=C/C1=C\N1CCCCC1	-4	95*	3	-5	3	-6
CC(C)CC#Cc1cnc2c(c1)C(=O)N([C@@H](C)CO)C[C@@H](C)[C@@H](CN(C)C(=O)Cc1ccncc1)O2	-1	nt	nt	4	nt	6
CCOC(=O)c1ccc2c(c1)[nH]c(=S)n2CC	0	83*	5	nt	-8	-3
CCN(CC)c1ccc(NC(=O)c2ccc(Br)o2)c(C)c1	nt	99*	3	-2	10	-3
C[C@@H]1CN([C@H](C)CO)C(=O)c2cc(NC(=O)NC3CCCCC3)ccc2O[C@@H](C)CCCCO[C@@H]1CN(C)C(=O)CCC(F)(F)F	5	nt	nt	-7	nt	2
CCSc1nnc(-c2cnn(-c3ccccc3)c2-n2cccc2)n1C	nt	-6	44*	-3	0	1
Cc1ccc(-c2nc(=S)c3c(n2Cc2ccco2)CC(C)(C)OC3)cc1	nt	97*	-15	7	-18	-3
CCOC(=O)Cc1ccc(NS(=O)(=O)c2ccc(SC)cc2)cc1	nt	-9	25*	18	11	-7
CCCNC(=S)Nc1cccc(C(F)(F)F)c1	nt	14	25*	2	5	nt
COc1cccc(-c2ccc3n(c2=O)C[C@@H]2[C@@H](CO)[C@H](C(=O)N(C)C)N(C(=O)C4CC4)[C@H]32)c1	0	nt	nt	-1	nt	-1
CCOC(=O)NC(=O)/C(C#N)=N\Nc1ccc(Cl)cc1	nt	nt	-10	1	-2	nt
Cc1ccc(N2C(=O)CS(=O)C(c3ccccc3)C2=O)cc1C (stereo unspecified)	2	98*	-3	-16	4	nt
SMILES	ERp5 block	ALR H2O2 inh	NRP1-CendR mod	ARNT TACC3 PPI	PDI turbidity	PglD DTNB
CCn1c(COc2ccccc2)nc2ccccc21	nt	-3	-11	-5	11	7
COCCNC(=O)c1nc2ccccc2s1	2	-2	-8	nt	-1	nt
Nc1nc2ccc(Br)cc2s1	2	nt	5	nt	4	-8
COc1ccc(C2C(C(C)=O)=C(O)C(=O)N2c2ccc(F)cc2)cc1 (stereo unspecified)	4	0	3	-21	2	0
Cc1cccc(-n2c(C)cc(/C=N/NC(=O)c3ccc(CN4CCOCC4)cc3)c2C)c1	1	99*	1	-2	-5	-20
C[C@H](CO)N1C[C@H](C)[C@@H](CN(C)S(=O)(=O)c2ccc(F)cc2)Oc2ccc(NC(=O)CCCN(C)C)cc2C1=O	0	nt	nt	-3	nt	2
CC(C)(C)c1cc(-c2n[nH]c(=S)n2-c2ccc(Cl)cc2)n[nH]1	-5	93*	0	1	-3	nt
Cc1nc2ccccc2c(=O)n1CCc1ccc(O)cc1	-1	96*	-11	-1	20	7
O=C(C[C@@H]1CC[C@@H]2[C@H](COC[C@@H](O)CN2Cc2cccc(Cl)c2)O1)N1CCOCC1	-17	nt	nt	10	nt	-2
Cc1ccc(S(=O)(=O)NN2C(=O)/C(=C/c3cccn3C)SC2=S)cc1	nt	97*	nt	nt	nt	nt
Cc1ccc(-n2c(SCC(=O)N3CCCC3)nc3c(c2=O)SCC3)cc1	nt	87*	nt	nt	nt	nt
COc1cc(/C=N/NC(=O)CCN2CCCCC2)ccc1O	1	99*	-3	nt	9	nt
C[C@H]1CN([C@@H](C)CO)C(=O)c2cccc(NC(=O)Nc3cccc4ccccc34)c2O[C@@H]1CN(C)C(=O)Nc1ccc(C(F)(F)F)cc1	79*	nt	nt	13	nt	4
COc1cccc(/C=C2\SC(=S)N(NS(=O)(=O)c3ccccc3)C2=O)c1OC	6	97*	-14	12	2	3
CN(C)c1ccc(/C=C/c2nnnn2-c2ccccc2)cc1	nt	99*	-6	14	3	0
COC(=O)C(=C/C(C)=C/c1cccnc1)C(=O)OC	-4	92*	-6	nt	0	nt
O=C(Nc1cccc(F)c1)c1cccnc1N1CCOCC1	-3	85*	10	-1	4	2
Oc1sc(C=Nc2ccccc2)c2ccccc12	nt	84*	-100	6	-2	-2
O=C(O)c1ccccc1C(=O)Nc1cc(-c2ccccc2)[nH]n1	4	40	-3	5	0	-5
CC(NC(=O)CSc1nc2c(c(C(F)(F)F)n1)CCc1ccccc1-2)c1ccccc1 (stereo unspecified)	0	-12	28*	-5	-7	-1
CC(C)C(c1nnnn1Cc1ccc(F)cc1)N1CCN(c2ccc(O)cc2)CC1 (stereo unspecified)	8	100*	-12	15	5	nt
Cc1cccc(-c2nc(CS(=O)CC(=O)NCC3CCCO3)c(C)o2)c1 (stereo unspecified)	-3	nt	1	-1	nt	-5
O=C(CCCNc1ccccc1)N/N=C/c1cccs1	-6	98*	10	4	-3	nt
CCn1c2ccccc2c2cc(/C=N/n3cn[nH]c3=S)ccc21	nt	98*	0	-4	-2	nt
CN(C)CCNc1ccc2nnn3c4ccc(O)cc4c(=O)c1c23	5	nt	-2	45	-3	nt
